# Experimental data as given in the supplement of paper PMC6555819.
# Assays:
# Assay in all cases: PBM binding z-score (relative to random genomic background probes); higher = stronger binding; sequences stand for … in GC…GCGATTGACAGCGTAGAATGAAGG
# [1] = test system: RARb homodimer (NR concentration 270 nM)
# Summary of the method: (§1)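 Binding buffer was PBS pH 7.4 with 2% milk, 0.02% Triton X-100, 1 mM DTT, 0.2 mg/mL BSA and 0.4 mg/ml salmon testes DNA. In it, ligand-free nuclear receptor dimers were incubated 1 h on custom Agilent 4×180K protein-binding microarrays carrying double-stranded probes. Antibodies against each partner (one per run) detected binding, and z-scores were calculated against random background probes after regression normalization of scanned fluorescence.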
# [2] = test system: RARg:RXRa (NR concentration 270 nM, RXRa partner concentration 90 nM)
# Summary of the method: as §1
# [3] = test system: RARg homodimer (NR concentration 270 nM)
# Summary of the method: as §1
# [4] = test system: RXRa DBDmut IVT, anti-RXR (DBD mutation: RXRa K156A/R161A, NR concentration 90 nM)
# Summary of the method: as §1
# [5] = test system: RXRa homodimer (NR concentration 180 nM)
# Summary of the method: as §1
# [6] = test system: THRa:RXRa (NR concentration 90 nM, RXRa partner concentration 90 nM)
# Summary of the method: as §1
# [7] = test system: THRa homodimer (NR concentration 90 nM)
# Summary of the method: as §1
# [8] = test system: VDR homodimer (NR concentration 270 nM)
# Summary of the method: as §1
Sequence,PBM binding z-score [1],PBM binding z-score [2],PBM binding z-score [3],PBM binding z-score [4],PBM binding z-score [5],PBM binding z-score [6],PBM binding z-score [7],PBM binding z-score [8]
CTCGAAGGGTCGTGCTCAGGTGAGTATACCAAAC,1.59,3.39,2.01,1.01,2.52,3.65,0.851,0.628
TTACCAAGGTGAAAGGACGTTGATGCACGCCTTG,0.523,0.792,0.651,-0.0859,0.819,1.36,0.386,-0.00942
CGAACTCGGTCATCCAGGACAGTGAATACATTGA,1.59,2.22,2.83,0.985,0.784,2.12,0.998,1.15
GGAACGAGGGCAAGTTGATAGCAGAGTTTGATGG,1.67,1.68,2.25,2.42,0.781,1.3,0.0645,1.9
TGAATGAGGTTAAAGATCTGGGAACGTGGCGTCG,0.638,1.65,1.42,1.24,2.49,2.26,0.597,0.872
CGAACTACGTCAGAACAGGACAGTGAAGGATGAT,-0.0991,-0.0189,0.316,0.247,-0.063,0.397,-0.497,-0.159
TAGCCTTGGTCATGGGCCAGTATACCACGCGAAC,0.441,0.368,0.681,-1.32,0.297,-0.147,-0.424,-0.715
TCATATAGGTAAACAGGTGAGAGTCCGTAAGTTA,0.672,0.456,0.431,1.08,0.983,0.521,0.361,0.486
TCTTGTAGATCAAGCAGGTTAAGATAGCCTGAGT,0.14,0.091,0.0595,0.547,0.359,0.324,-0.172,-0.247
AATGCAGGGTCACTAGGCCAGAGTAGGTACGAAT,3.32,5.29,4.82,2.75,5.37,3.27,0.736,2.33
TCATATAGGTAAAAGGTGAATGTCGGTGTGGTAA,1.88,1.75,1.04,1.81,2.85,1.5,0.686,0.531
AGTACGAGGGCACGCTGAGTTGATAGCAGAGTAG,1.41,2.07,2.38,2.3,1.2,1.92,0.295,2.17
TAGCCTAGGTCATTCAGGGGACAGTATAGAAAGC,3.89,6.43,4.2,2.35,2.9,3.75,1.54,1.66
CCTACCAGGCCAGGGTCACTCAAGCATTTCGCTT,2.84,3.13,2.44,-0.231,3.18,2.98,1.56,1.29
TCATATAGGTAAATGTGAAAGTCGAACGATATGA,-0.396,0.293,0.464,0.849,0.579,-0.0536,-0.354,0.207
TGTCAAAGTTTAAAGGTAACGTAAGTATCCACAC,1.36,2.26,1.75,1.11,2.1,1.99,-0.137,0.446
GCTTACGGATCAAAGGTTATAGCATGAATAGAAT,0.947,1.91,0.963,0.513,3.71,1.64,-0.516,-0.0828
CGAACTAGGTCAGAACAGGACAGAGAAGGATGAT,1.89,2.45,3.27,0.331,1.2,3.39,0.271,0.244
CGAACGAGGGCATGGGTTGATAGCAAATGCCGAT,1.27,1.31,1.55,1.93,1.26,1.52,0.384,1.72

Sequence,PBM binding z-score [1],PBM binding z-score [2],PBM binding z-score [3],PBM binding z-score [4],PBM binding z-score [5],PBM binding z-score [6],PBM binding z-score [7],PBM binding z-score [8]
TAGCCTAGGTCATGGGCCAGTAGACCACGCGAAC,3.01,4.29,4.33,-0.149,3.68,3.04,1.09,0.284
GCTAGTCGGTCAGTAAAAGGTCACACACCGGTCG,5.59,6.16,6.16,0.548,5.55,3.62,1.73,1.85
ATCTCTAGGTAAGAAGTTCAGTGAAAGAGAGGAC,1.85,1.25,1.48,0.26,0.531,0.982,0.234,1.52
CCTGCTAGGTCCTGGTCAGCTAATCTACAGTATG,0.0603,-0.177,-0.17,-0.107,-0.298,-0.0341,-0.199,-0.989
TTATATAGGTAAACAGGTGAAAGTCCGTAAGTTA,0.827,0.632,0.572,0.156,0.949,0.802,0.282,0.242
TAGCCTAGGTCATCCGGGCCAGTATAGTGTCGGC,3.17,4.1,4.53,1.24,2.96,3.16,1.16,1.42
ATCTCTAGGTAACCAAGGTCAGTGAATGCCGAAC,3.5,2.62,2.69,0.51,2.14,3.31,2.53,1.52
GGAACGAGGGCAAGTTAATAGCAGAGTTTGATGG,1.35,1.46,2.01,2.29,0.717,1.2,-0.0334,1.6
ATCTCTAAGTAACAAGTTCAGTGAAAGAGAGGAC,1.84,0.884,1.24,1.06,0.744,0.981,0.691,2.61
TCTATTAGTTGACTAGGGCAACCGAAACAGCGGA,0.778,0.736,0.586,1.31,0.703,0.514,0.147,0.286
ACTATTAGTTGAGACAAGGGCAACCGATAGGTTG,1.01,0.568,0.799,0.0242,0.407,1.96,-0.191,0.496
TAAGACAGGTGAAGGTAACTCAGGTACGCAGTCG,0.812,0.869,0.994,-0.391,0.793,1.48,0.449,0.487
CCGACTGGGGCAGGGTTACCATAACGCACAGCCA,1,0.693,0.718,-1.08,1.06,0.632,-0.0778,-0.615
GATACAGGGTCAACGCCAGAGTACGCGTATTGAT,3.62,5.79,6.23,2.6,6.68,3.42,1,2.52
TTACCAAGGTGAGCTGAGGTCGTTGCTCCAACTC,1.57,0.912,0.763,0.505,1.26,4.78,2.1,1.93
CATATTAGTTGACCATAAGGGCAACCGAAGCTCG,2.07,1.61,1.37,0.612,0.942,1.95,1.35,1.14
GCTTGTAGATCATGGTTAAGAAAGACTAAGCTAA,-0.707,-0.198,-0.267,0.0641,-0.538,-0.389,-0.737,-0.385
ATCTCTATGTAACAAGTTCAGTGAAAGAGAGGAC,1.49,0.833,1.3,0.923,0.533,0.782,0.323,2.17
AGAATGAGGTGATTAAGATCAGGGAATTGCGGTC,0.255,0.185,0.285,0.136,0.381,1.53,0.417,-0.688

Sequence,PBM binding z-score [1],PBM binding z-score [2],PBM binding z-score [3],PBM binding z-score [4],PBM binding z-score [5],PBM binding z-score [6],PBM binding z-score [7],PBM binding z-score [8]
ATATGTAGGTTACATCCGGGTCATTCGGGCTATG,2.99,3.7,2.26,1.22,3.01,3.69,2.36,3.19
GATATAGGGTCAAGGCCAGAGTACGCGTATTGAT,3.71,5.6,5.13,2.83,5.81,3.96,2.03,2.59
GCGACTTGGGCATCAGCAGGTTACCATAACTTAA,-0.0318,-0.252,-0.319,-0.131,-0.00546,0.236,0.128,-0.321
ATCTCTAGTTAAAGATAGTTCAGTGAATGCAAAT,1.14,0.636,0.66,0.396,0.579,0.486,0.212,0.858
TCGAGTAGGTTAGGGGCCTTCAGAATGGCGTCGA,-0.137,-0.483,-0.763,-0.0601,-0.143,-0.36,-0.629,-0.468
ATCTCTAGGTAACAAGTTCAGTGTAAGAGAGGAC,1.94,1.5,1.49,1.15,0.874,1.8,0.989,2.99
ACTCGGAGGACAAAGGACAGAGCTACGCCAGTGA,1.11,1,1.64,0.398,0.0489,0.569,-0.18,-0.184
GCTATTAGTTGAAAGGGCAATCGAATGATTCTCG,1.55,0.91,0.806,0.718,1.12,0.487,-0.359,0.123
CGAACTAAGTCAAGGACAGTGAATCTCCGCACGC,0.164,0.0358,0.274,0.417,-0.164,1.45,1.12,-0.0534
ATCTCTAGGTAACCAAGTTCAGTCAATGCCGAAC,2,1.22,1.21,1.27,0.744,1.86,1.06,3.43
ACTAGTTGGTGAGCTGAGGTCACACACAATTCGG,3.86,3.85,3.11,0.874,4.01,4.44,5.07,3.31
ATCTCTAGGAAACAAGTTCAGTGAAAGAGAGGAC,1.32,1,0.918,0.688,0.725,0.835,0.164,2.27
TCATATAGGTAAACGCTAGGTGAAAGTCCGATCT,0.416,0.628,0.523,1.63,0.944,1.52,0.385,0.251
CCTACTGGGCCATTCATAGGTCATTGATCATATG,2.77,2.41,1.78,0.112,1.56,1.6,0.0409,0.415
ACAGACAGGTGATGAAGGTAACTCATGCTATCAT,0.0338,0.394,0.615,-0.0265,0.382,0.149,-0.485,-0.456
ATCTCTAGGTAACAAGTTTAGTGAAAGAGAGGAC,0.455,0.384,0.772,0.0199,0.165,0.929,0.836,0.684
ATCTCTAGGTAACAAGTTCAGTGATAGAGAGGAC,1.92,1.05,1.57,1.06,0.757,1.38,0.931,2.93
GCTTACGGGTCACAGGTTATAGCATGAATAGAAT,2.95,5.09,4.66,2.03,5.84,2.86,0.315,0.608
